In the library only some 3.7% were active in any assay of this set; here they are far more common.
MazF activator: activators of E. coli MazEF toxin-antitoxin RNase, primary screen, biochemical, fluorescence, uHTS; 0.32% of 350,000 active; FAM/BHQ RNA-DNA oligo cleavage fluorescence, 5 h; Endoribonuclease toxin MazF (Escherichia coli (strain K12)), P0AE70; activation, % at 20 µM; in the data active = activation above about 50%
Target sequence (P0AE70 whole entry, looked up): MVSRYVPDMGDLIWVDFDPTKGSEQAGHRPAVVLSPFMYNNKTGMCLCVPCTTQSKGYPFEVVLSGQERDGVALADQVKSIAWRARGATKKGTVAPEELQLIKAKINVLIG
BoNT A protease: BoNT/A light chain protease inhibitors, primary screen, biochemical, flow cytometry, MLPCN library. Botulinum neurotoxin type A light chain protease (Clostridium botulinum A str. ATCC 3502). multiplex microsphere protease substrate cleavage. inhibition, % at 10 µM. 0.17% of 360,000 active. AID 588499, 2011; note: plate controls were buffer without enzyme for full effect and enzyme alone for no effect
BoNT F protease: BoNT/F light chain protease inhibitors, primary screen, biochemical, flow cytometry, MLPCN library; inhibition, % at 10 µM; AID 588497, 2011; 0.22% of 360,000 active; Botulinum neurotoxin type F light chain protease (Clostridium botulinum); Multiplex microsphere protease cleavage assay; in the data active = inhibition above about 35%, passing the limit was not always enough; inconclusive = no clear call, values can overlap the other calls; note: plate controls were buffer without enzyme for full effect and enzyme alone for no effect
Bead autofluor: flagged as autofluorescent in microsphere protease counterscreen; compound autofluorescence counterscreen, microsphere flow cytometry; active compounds read high; fluorescence intensity (no concentration beside the values); 3.1% of 360,000 active; AID 624483; in the data active = fluorescence intensity above about 16000; inconclusive = no clear call, values can overlap the other calls
Anthrax LF prot: Bacillus anthracis LF protease inhibitors, primary screen, biochemical, multiplex microsphere, MLPCN library | multiplex microsphere protease cleavage assay | AID 588501, 2011 | Lethal factor (Bacillus anthracis), P15917 | 0.12% of 360,000 active | inhibition, % at 10 µM; note: plate controls were buffer without enzyme for full effect and enzyme alone for no effect
An asterisk follows results filed as active; ? = inconclusive; · = not tested or not shown; + = active, no number. Cut-off read from the data, not from the text of the source, unless noted: active = inhibition above about 30%; inconclusive = no clear call, values can overlap the other calls; inactive = below that.

SMILES	MazF activator	BoNT A protease	BoNT F protease	Bead autofluor	Anthrax LF prot
Clc1c(-c2ccccc2)nc2ccccn12	-1	-2	?	2937	13
CC1C(=O)N2CCCc3cc(S(=O)(=O)N4CCN(c5ccccc5F)CC4)cc1c32 (centres undefined)	0	4	2	5237	-2
COCCCn1c(C)nnc1SCC(=O)NNC(=O)COc1ccc(Cl)cc1	5	1	7	3611	12
CCN(Cc1cccc(F)c1)C(=O)c1ccc2ccccc2n1	11	1	-1	4842	-3
O=C(c1cc2cc(Br)ccc2o1)N1CCN(c2ccccc2)CC1	-5	1	-2	5313	-3
O=C(c1cc2ncc(Br)cn2n1)N1CCOCC1	1	?	0	24596*	1
CCOc1ccc(NC(=O)CNC(=O)c2nn(-c3ccc(OC)c(OC)c3)c(=O)c3ccccc23)cc1	2	0	0	3487	3
CC1=NN(c2ccccc2)C(=O)/C1=C/c1cccs1	8	0	3	2428	-3
CCOC(=O)CN1C(=O)C(O)(CC(=O)c2cccc(OC)c2)c2ccccc21 (centres undefined)	12	-1	1	23744*	-4
O=C1CC(N2CCN(c3cccc(C(F)(F)F)c3)CC2)C(=O)N1c1ccccc1 (centres undefined)	-6	?	4	20561*	-2
COc1ccc(CCNC(=O)CC2Nc3ccccc3NC2=O)cc1OC (centres undefined)	-6	-4	-6	24834*	-3
Cc1cc(C)c2c(CN3CCN(c4ccccc4F)CC3)cc(=O)oc2c1	·	-1	9	4197	-8
CC(C)NC(=O)Cn1c(SCC(=O)N2CCc3ccccc3C2)nc2ccccc21	-1	-3	-7	20580*	-1
COC(=O)c1ccc(Cn2ccc(=O)[nH]c2=O)cc1	-1	-1	-8	4170	-9
CCCN(CCC)CCNC(=O)C(NS(=O)(=O)c1ccc2c(c1)CCC(=O)N2)c1ccccc1 (centres undefined)	-6	-2	-4	23934*	-3
O=C(CSc1ncc(-c2ccccc2)n1C1CCCC1)N1CCc2ccccc21	0	-2	-14	8448	-1
O=C(Oc1ccc(-c2ccccc2)cc1)N1CCOCC1	1	?	-2	21166*	0
CS(=O)(=O)Nc1ccc(C(=O)N2CCN(c3ccccc3)CC2)cc1	8	2	5	22316*	-6
COC(=O)C1(C(=O)OC)CCCCN(S(=O)(=O)c2ccc(C)cc2)CCC1	·	-1	-4	4523	-1
COc1ccc(NC(=O)COc2ccc3c(C)cc(=O)oc3c2)cc1S(=O)(=O)N1CCCCC1	-71	-1	-8	6011	-2
COc1cccc(-n2c(SCC#N)nnc2-c2cnccn2)c1	11	3	4	15146	-8
Cc1nn2c(-c3ccc(Cl)cc3)nnc2s1	3	0	-2	23339*	-2
CNC(=O)COC(=O)c1ccc(NS(=O)(=O)c2ccc3c(c2)OCCO3)cc1	8	5	43*	3442	0
COC(=O)[C@]12CCCCC=C1N(Cc1ccccc1)C(=O)[C@H](CC(=O)N1CCOCC1)C2	·	0	-4	5854	0
Fc1ccc(CN2CCCCCC2)c(F)c1	10	1	3	22437*	-1
SMILES	MazF activator	BoNT A protease	BoNT F protease	Bead autofluor	Anthrax LF prot
O=C(NNS(=O)(=O)c1ccccc1[N+](=O)[O-])c1ccc(O)cc1	2	-1	-5	24381*	0
CCOc1ccccc1C1C(C#N)=C(N)Oc2cc(C)n(C)c(=O)c21 (centres undefined)	-1	?	5	21644*	0
Cc1nc(N2CCN(Cc3ccccc3)CC2)nc2c1C(=O)CC(c1ccco1)C2 (centres undefined)	-5	-3	-10	17519*	-5
CSc1n[nH]c(-c2sccc2OCc2ccc(C)cc2)n1	7	-1	-9	9569	17
CNc1ncnc2c1ncn2[C@H]1CN(Cc2cccs2)C[C@@H](CO)O1	·	0	3	3606	-8
COc1ccc(N2CCN(c3oc(COc4ccccc4Cl)nc3C#N)CC2)cc1	-4	?	-1	19893*	-10
COC(=O)N(C)C[C@H]1OCc2cn(nn2)CCCC(=O)N([C@@H](C)CO)C[C@@H]1C	·	0	-4	5610	-9
CCCCNc1ccccc1C(=O)OCC(=O)Nc1ccc(S(N)(=O)=O)cc1	-3	6	11	17458*	-12
CCn1ncc(Cl)c1C(=O)Nc1cc(Cl)ccc1Cl	-5	0	-2	22800*	2
COc1ccc(NC(=O)c2sc3nc(-c4cccnc4)ccc3c2N)cc1OC	+	-2	?	3472	-10
CCn1nnc(NC(=O)c2cc3ccccc3o2)n1	5	2	2	21445*	4
FC(F)(F)c1cc(Sc2ccccc2)nc(-c2ccccn2)n1	6	0	-2	16298*	-2
CC(C)(C)OC(=O)C[C@H]1C/C=C\C[C@@H](CC(=O)NCCO)C(=O)N[C@H](C(C)(C)C)COC1=O	2	0	5	3377	0
O=C(CN1C(=O)/C(=C\C=C\c2ccccc2)SC1=S)Nc1ccc(F)cc1	49	34*	18	2623	18
COc1cc(C(=O)Nc2ccc(N3CCCS3(=O)=O)cc2)c([N+](=O)[O-])cc1OC	4	-50	-85	18232*	-12
COc1ccc(/C(C)=C2\SC(=S)N(CCC(=O)O)C2=O)cc1	0	0	0	20765*	0
Cc1ccc(N(Cc2cc(=O)[nH]c3ccccc23)C(=O)c2ccco2)cc1	0	-1	2	23679*	-3
CC(OC(=O)CCc1ccccc1)C(=O)Nc1ncc(Cl)cc1Cl (centres undefined)	6	0	0	6204	-4
CCSc1nnc(NC(=O)c2csc3c2CCCC3)s1	-11	0	1	22354*	-1
COc1ccc(C(=O)c2ccc(Br)cc2)cc1	4	2	2	20227*	0
